# Measurements as given in PubChem BioAssay (NCATS).
# Results filed as inconclusive are left out. A call without a number means that no potency is given here. Calls of active or inactive are those of the source. Unless noted, calls follow the shape of the full dose curve. Residues, ends and D or L forms follow the SMILES beside them. *: point of attachment. Cbz = O=C(OCc1ccccc1)*
# Experiments:
# [1] = qHTS assay for measurement of the activity of small molecule inhibitors on Zika virus induced Caspase-3 activity in human iPSC derived neural progenitor cells (hNPCs) (AID 1224857; active = well fitted inhibition curve with a large enough effect; also: nearly all actives have a fitted effect of over 65% in size)
# Method in brief: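 Zika virus (2 FFU/cell) infection of human iPSC-derived NPCs, 6 h, following 1 h compound preincubation. Read-out: Caspase-Glo 3/7 luminescence.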
# [2] = qHTS assay for measurement of the activity of small molecule inhibitors on Zika virus induced Caspase-3 activity in human astrocytoma cells (AID 1224859; active = well fitted inhibition curve with a large enough effect)
# Method in brief: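 Caspase activation in ZIKV-infected SNB-19 cells (2 FFU/cell, 6 h) measured by Caspase-Glo 3/7 luminescence after 30 min RT; compound pre-incubated 1 h; normalised to uninfected and infected controls.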
# [3] = Natriuretic polypeptide receptor (hNpr1) antagonism - Pilot counterscreen GloSensor control cell line (AID 1347045); also: potency is read from the fitted curve at half-maximal effect
# Method in brief: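 Luminescence was read before and 20 min after adding 50 uM SNP, which stimulates soluble guanylyl cyclase. The HEK293 cells expressing the GloSensor cGMP sensor had been preloaded with 2% reagent for 2 h and treated with compound.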
# [4] = target: Atrial natriuretic peptide receptor 1 (Homo sapiens) (UniProt P16066); assay: Natriuretic polypeptide receptor (hNpr1) antagonism - Pilot screen (AID 1347049);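 also: agonist-evoked cGMP luminescence read 20 min after hNppA addition; series mostly up to about 58 µM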
# Method in brief: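 HEK293 cells expressing hNpr1 and GloSensor cGMP luciferase, 1500/well, loaded with 2% GloSensor reagent 2 h, compound 30 min at room temperature; luminescence read before and 20 min after 0.1 nM hNppA stimulation.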
# [5] = target: Atrial natriuretic peptide receptor 2 (Homo sapiens) (UniProt P20594); assay: Natriuretic polypeptide receptor (hNpr2) antagonism - Pilot subtype selectivity assay (AID 1347050)
# Method in brief: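 HEK293 cells expressing hNpr2 and a GloSensor cGMP luciferase sensor, 1500/well, preloaded 2 h with 2% GloSensor reagent, compound 30 min, then 1 nM hNppC for 20 min. Antagonism from luminescence after versus baseline pre-read; LOPAC in 1:5 titrations.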
# Atrial natriuretic peptide receptor 2 (Homo sapiens), sequence (P20594 whole entry, looked up): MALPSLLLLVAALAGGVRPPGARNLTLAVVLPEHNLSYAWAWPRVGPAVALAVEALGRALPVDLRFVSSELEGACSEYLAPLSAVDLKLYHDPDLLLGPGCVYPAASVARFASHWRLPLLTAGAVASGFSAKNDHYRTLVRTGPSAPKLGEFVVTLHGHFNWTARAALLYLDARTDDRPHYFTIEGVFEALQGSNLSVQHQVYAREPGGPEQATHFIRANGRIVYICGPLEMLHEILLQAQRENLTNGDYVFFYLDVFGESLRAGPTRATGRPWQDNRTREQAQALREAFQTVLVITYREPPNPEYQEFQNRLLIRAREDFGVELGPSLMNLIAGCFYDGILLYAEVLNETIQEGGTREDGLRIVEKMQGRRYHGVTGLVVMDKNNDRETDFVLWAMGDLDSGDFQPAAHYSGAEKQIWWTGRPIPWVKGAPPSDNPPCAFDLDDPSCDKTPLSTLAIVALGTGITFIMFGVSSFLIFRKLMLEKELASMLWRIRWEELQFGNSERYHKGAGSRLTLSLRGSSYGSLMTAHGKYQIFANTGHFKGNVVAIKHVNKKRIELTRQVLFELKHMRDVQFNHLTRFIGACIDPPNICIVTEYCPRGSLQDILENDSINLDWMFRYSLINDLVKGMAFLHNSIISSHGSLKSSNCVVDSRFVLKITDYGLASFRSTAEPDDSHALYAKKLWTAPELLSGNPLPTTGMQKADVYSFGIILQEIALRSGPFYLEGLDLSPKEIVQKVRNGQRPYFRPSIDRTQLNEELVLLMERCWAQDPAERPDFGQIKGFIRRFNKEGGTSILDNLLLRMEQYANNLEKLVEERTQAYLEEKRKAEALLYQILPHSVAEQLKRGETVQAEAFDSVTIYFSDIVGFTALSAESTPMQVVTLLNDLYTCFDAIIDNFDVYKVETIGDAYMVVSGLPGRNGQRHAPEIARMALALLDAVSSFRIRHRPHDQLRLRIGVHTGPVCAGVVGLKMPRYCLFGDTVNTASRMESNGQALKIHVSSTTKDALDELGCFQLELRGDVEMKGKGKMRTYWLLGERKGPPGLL
# Atrial natriuretic peptide receptor 1 (Homo sapiens), sequence (P16066 whole entry, looked up): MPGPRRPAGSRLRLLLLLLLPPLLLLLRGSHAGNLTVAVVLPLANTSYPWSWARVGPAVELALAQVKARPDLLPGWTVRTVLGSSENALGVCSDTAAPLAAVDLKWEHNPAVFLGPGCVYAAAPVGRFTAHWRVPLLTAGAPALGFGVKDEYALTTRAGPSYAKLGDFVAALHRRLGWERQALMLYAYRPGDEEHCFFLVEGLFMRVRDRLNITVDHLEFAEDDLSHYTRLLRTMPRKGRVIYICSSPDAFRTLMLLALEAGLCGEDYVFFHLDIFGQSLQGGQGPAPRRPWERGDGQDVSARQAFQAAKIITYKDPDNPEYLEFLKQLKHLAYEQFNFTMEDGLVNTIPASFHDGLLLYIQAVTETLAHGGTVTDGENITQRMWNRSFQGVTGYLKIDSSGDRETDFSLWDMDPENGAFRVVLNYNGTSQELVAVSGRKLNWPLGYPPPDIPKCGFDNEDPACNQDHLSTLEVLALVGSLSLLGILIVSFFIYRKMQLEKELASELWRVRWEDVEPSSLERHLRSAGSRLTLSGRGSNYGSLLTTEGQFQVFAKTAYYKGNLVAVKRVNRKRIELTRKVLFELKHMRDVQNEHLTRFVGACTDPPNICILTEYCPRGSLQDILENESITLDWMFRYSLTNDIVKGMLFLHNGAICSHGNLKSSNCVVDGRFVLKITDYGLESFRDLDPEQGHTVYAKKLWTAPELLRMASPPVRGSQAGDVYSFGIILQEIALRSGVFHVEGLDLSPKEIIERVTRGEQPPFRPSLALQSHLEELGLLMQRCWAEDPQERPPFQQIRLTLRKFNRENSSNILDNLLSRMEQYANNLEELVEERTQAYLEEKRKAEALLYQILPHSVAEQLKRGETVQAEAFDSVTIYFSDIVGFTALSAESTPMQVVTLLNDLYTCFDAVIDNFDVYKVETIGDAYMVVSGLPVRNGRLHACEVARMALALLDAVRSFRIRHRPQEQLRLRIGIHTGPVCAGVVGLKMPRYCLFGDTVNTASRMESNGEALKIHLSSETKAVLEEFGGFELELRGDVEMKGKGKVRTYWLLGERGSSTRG
Structure (SMILES),Potency [1],Potency [2],Potency [3],Potency [4],Potency [5]
CC(C)[C@H](NC(=O)OCc1ccccc1)C(=O)N[C@H](C=O)Cc1ccccc1 (Cbz-Val-Phe-aldehyde),inactive,inactive,inactive,inactive,inactive
Cc1cccc(C(=O)NCN2CCN(c3ccccc3C#N)CC2)c1,inactive,inactive,inactive,inactive,inactive
NC(=O)c1cc[n+](CC2=C(C(=O)O)N3C(=O)[C@@H](NC(=O)[C@@H](c4ccccc4)S(=O)(=O)[O-])[C@H]3SC2)cc1,inactive,inactive,inactive,inactive,inactive
NC1(C(=O)O)CC1,inactive,inactive,inactive,inactive,
Nc1nc2c(nc(Br)n2C2OC3COP(=O)(O)O[C@@H]3C2O)c(=O)[nH]1 (stereo not given in full),inactive,inactive,inactive,inactive,inactive
c1ccc2c(c1)CCC[C@H]2Nc1nc2ccccc2[nH]1,inactive,inactive,inactive,inactive,inactive
CCCCOC(=O)NS(=O)(=O)c1sc(CC(C)C)cc1-c1ccc(Cn2c(CC)nc3c(C)cc(C)nc32)cc1,inactive,inactive,inactive,inactive,inactive
COC1(C2=NCCN2)COc2ccccc2O1 (stereo not given),inactive,inactive,inactive,inactive,
O=c1[nH]c2cc(Cl)ccc2c(O)c1-c1ccc(Oc2ccccc2)cc1,inactive,inactive,inactive,inactive,inactive
CO/N=C(\C(=O)N[C@@H]1C(=O)N2C(C(=O)O)=C(CSc3nc(=O)c(O)nn3C)CSC12)c1csc(N)n1 (stereo not given in full),inactive,inactive,inactive,inactive,inactive
CCSC(=N)N,inactive,inactive,inactive,inactive,inactive
Cc1ccccc1/C=C/C1=NCCN1,inactive,inactive,inactive,inactive,inactive
Nn1nnc2ccccc21,inactive,inactive,inactive,inactive,inactive
CCCCCCCCCC(=O)NC(CN1CCOCC1)[C@H](O)c1ccccc1 (stereo not given in full),inactive,inactive,inactive,inactive,inactive
CC(N)=O,inactive,inactive,inactive,inactive,inactive
CC(=O)/C(C)=N/O,inactive,inactive,inactive,inactive,inactive
CC1C(=O)N(C)C(=O)c2nc[nH]c21 (stereo not given),inactive,inactive,inactive,inactive,inactive
C=C1C[C@@]23CC[C@H]4[C@@](C)(CCC[C@@]4(C)C(=O)O)[C@@H]2CC[C@]1(O)C3,inactive,inactive,inactive,inactive,inactive
C=CCn1c(=O)c2c(nc(-c3ccc(S(=O)(=O)O)cc3)n2C)n(C)c1=O,inactive,inactive,inactive,inactive,inactive
O=C(O)c1ccccc1Nc1ccccc1,inactive,inactive,inactive,inactive,
CN1CC(O)C(O)C(O)C1CO (stereo not given),inactive,inactive,inactive,inactive,
CCC1(O)CC2CN(CCc3c([nH]c4ccccc34)[C@@](C(=O)OC)(c3cc4c(cc3OC)N(C=O)C3[C@]45CCN4CC=C[C@@](CC)([C@@H](OC(C)=O)[C@]3(O)C(=O)OC)[C@H]45)C2)C1 (stereo not given in full),inactive,inactive,inactive,inactive,
CC(C)Cn1c(=O)n(C)c(=O)c2[nH]cnc21,inactive,inactive,inactive,inactive,inactive

Structure (SMILES),Potency [1],Potency [2],Potency [3],Potency [4],Potency [5]
Cn1cc(C(=O)OCC2CCN(CCNS(C)(=O)=O)CC2)c2ccccc21,inactive,inactive,inactive,inactive,inactive
N[C@H](C(=O)O)c1cc(O)cc(O)c1,inactive,inactive,inactive,inactive,inactive
Cn1c(=O)c2[nH]c(-c3ccc(S(=O)(=O)O)cc3)nc2n(C)c1=O,inactive,inactive,inactive,inactive,inactive
Cc1nc(N=Nc2ccc(C(=O)O)cc2)c(COP(=O)(O)O)c(C=O)c1O,inactive,inactive,inactive,inactive,inactive
NC(=O)CNCCC(c1ccccc1)c1ccccc1,inactive,inactive,inactive,inactive,inactive
O=C1C2C=CC=CC2=NC(=S)N1CCN1CCC(=C(c2ccc(F)cc2)c2ccc(F)cc2)CC1 (stereo not given),inactive,inactive,inactive,inactive,inactive
CCCCCCCCCCCCCCSCC(=O)O,inactive,inactive,inactive,inactive,inactive
Oc1cc2c(cc1O)C(c1ccccc1)CNCC2 (stereo not given),inactive,inactive,inactive,inactive,inactive
O=C(O)C1CN(CCCP(=O)(O)O)CCN1 (stereo not given),inactive,inactive,inactive,inactive,inactive
CN1CCc2cc(Cl)c(O)cc2[C@@H](c2ccccc2)C1,inactive,inactive,inactive,inactive,inactive
CCN1C(=O)C=CC1=O,inactive,inactive,inactive,inactive,inactive
COc1cc(CNC(=O)CCCCCCC(C)C)ccc1O,inactive,inactive,inactive,inactive,inactive
Nc1ncnc2c1ncn2C1CCCO1 (stereo not given),inactive,inactive,inactive,inactive,inactive
Nc1nc2[nH]c(=O)cnc2c(=O)[nH]1,inactive,inactive,inactive,inactive,inactive
NC1C=CC=C(C(=O)O)C1 (stereo not given),inactive,inactive,inactive,inactive,inactive
Cn1c(=O)[nH]c2ncn(C)c2c1=O,inactive,inactive,inactive,inactive,inactive
Cn1ccnc1,inactive,inactive,inactive,inactive,inactive
CCCC[C@@]1(C2CCCC2)Cc2cc(OCC(=O)O)c(Cl)c(Cl)c2C1=O,inactive,inactive,inactive,inactive,inactive
O=c1[nH]c(=O)c2nc3ccccc3nc2[nH]1,inactive,inactive,inactive,inactive,inactive
COc1cc(/C=C(\C#N)C(=O)c2ccc(O)c(O)c2)cc(I)c1O,inactive,inactive,inactive,inactive,inactive
C=CC[C@H](N)C(=O)O,inactive,inactive,inactive,inactive,inactive
CC(C)(CO)Cc1cc(C(C)(C)C)c(O)c(C(C)(C)C)c1,inactive,inactive,inactive,inactive,inactive
CC(N)(Cc1ccc(O)cc1)C(=O)O (stereo not given),inactive,inactive,inactive,inactive,inactive

Structure (SMILES),Potency [1],Potency [2],Potency [3],Potency [4],Potency [5]
O=c1cc(-c2ccccc2F)[nH]c2cc3c(cc12)OCO3,inactive,inactive,inactive,inactive,inactive
N[C@H]1CONC1=O,inactive,inactive,inactive,inactive,inactive
COc1ccccc1N1CCN(CCCCN2C(=O)c3ccccc3C2=O)CC1,inactive,inactive,inactive,inactive,inactive
O=[N+]([O-])c1cccc2c(Br)[nH]nc12,inactive,inactive,inactive,inactive,inactive
Cn1c(=O)c2[nH]c(C3CCCC3)nc2n(C)c1=O,inactive,inactive,inactive,inactive,inactive
COc1cc(C(O)CO)ccc1O (stereo not given),inactive,inactive,inactive,inactive,inactive
O=c1[nH]c2ccccc2c2ccccc12,inactive,inactive,inactive,inactive,inactive
N#CC(C#N)=C(N)/C(C#N)=C/c1ccc(O)cc1,inactive,inactive,inactive,inactive,inactive
CCc1ccc2c(-c3cccc(Cl)c3)nc(=O)n(CC)c2n1,inactive,inactive,inactive,inactive,inactive
Nc1ccc2c3c(cccc13)C(=O)NC2=O,inactive,inactive,inactive,inactive,inactive
O=c1onc2n1-c1cc(Br)ccc1OC2,inactive,inactive,131 nM (active),inactive,inactive
CCCCCCC(=O)OC1CC(C)(C)NC(C)(C)C1,inactive,inactive,inactive,inactive,inactive
C=C(C)C1CC=C(C(=O)O)CC1 (stereo not given),inactive,inactive,inactive,inactive,inactive
C[C@@]1(C2CCCC2)Cc2cc(OCC(=O)O)c(Cl)c(Cl)c2C1=O,inactive,inactive,inactive,inactive,inactive
CC1CCN(CC[C@H]2CCCN2S(=O)(=O)c2cccc(O)c2)CC1,inactive,inactive,inactive,inactive,inactive
O=C(OCCN1CCOCC1)C1(c2ccccc2)CCCCC1,inactive,inactive,inactive,inactive,inactive
NCCC1CCCC(CCN)N1 (stereo not given),inactive,inactive,inactive,inactive,inactive
O=C(O)c1ccccc1Nc1cccc(OCc2ccc3ccccc3n2)c1,inactive,inactive,inactive,inactive,inactive
CCCCC[C@H](CC(=O)NO)C(=O)N[C@H](C(=O)N1CCC[C@H]1CO)C(C)C,inactive,inactive,inactive,inactive,inactive
NC1(C(=O)O)CCCCC1,inactive,inactive,inactive,inactive,inactive
O=C(O)c1cccnc1C(=O)O,inactive,inactive,inactive,inactive,inactive
CCCCCCCCCCC(C)(C)C(=O)Nc1c(OC)cc(OC)cc1OC,inactive,inactive,inactive,inactive,inactive
